# PubChem BioAssay
# The source made the active and inactive calls.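 Rule for the calls, unless noted: active = NADPH fluorescence slope more negative than the mean of all samples by about 3 SD, 99.7% confidence; inactive = the rest.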
# Experiments:
# [1] = inhibitors of TNFa-induced NFkB p65 translocation, primary screen, imaging, HUVEC, MLSMR starter and 10KST1 sets (AID 438;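 active = inhibition above 20% together with a positive visual image hit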;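 note: compound added about 3h40 before a 20 min TNFalpha stimulation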;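 for inhibition: signal is the nuclear over cytoplasmic p65 intensity ratio per well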); settings: HUVEC TNFa-induced p65 nuclear translocation; cell count: measured here: nuclei count (cytotoxicity indicator), at 2.08 µM; inhibition: at 2 µM, stronger effect = higher value, 0% TNFa-plus-vehicle, 100% no-TNFa wells
# [2] = inhibitors of mutant huntingtin aggregation, primary screen, imaging, exon1htt(103Q)mCFP cells, high-content imaging (AID 483;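 active = visual image review flags a hit and inhibition of aggregation exceeds 20%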;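 note: compound exposure lasted 3 days before fixation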;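 for nuclei count: percent of the per-plate median nuclei count of sample wells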); settings: exon1htt(103Q)mCFP cell line, aggregate imaging, at 2 µM; inhibition of aggregation: stronger effect = higher value; nuclei count: measured here: cell count, toxicity
# [3] = inhibitors of E-selectin induction by TNFa, primary screen, imaging, HUVEC, immunofluorescence, MLSMR starter and 10KST1 sets (AID 487;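 active = visually confirmed hit in the image check and inhibition above 20%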;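 for inhibition: signal is fraction of cell area covered by stained E-selectin grains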;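 for nuclei count: 100% = median nuclei count of all wells on the same plate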); settings: HUVEC TNFalpha-induced E-selectin immunofluorescence imaging, at 2 µM; inhibition: stronger effect = higher value; nuclei count: measured here: cell number, toxicity
# [4] = molecular target: Voltage-gated potassium channel subunit beta-2 (Rattus norvegicus) (UniProt P62483); experiment: KvBeta enzyme negative modulators, primary screen, biochemical, NADPH fluorescence (AID 622;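 active = fluorescence slope higher than the sample average by over 3 SD, cut at about -0.22 in these data, passing the limit was not always enough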;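 note: slope of raw intensity against log time taken from 70 to 1610 s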); settings: recombinant KvBeta, 4-cyanobenzaldehyde reduction, at 10 µM, stronger effect = higher value
# [5] = molecular target: Voltage-gated potassium channel subunit beta-2 (Rattus norvegicus) (UniProt P62483); experiment: KvBeta positive modulators, primary screen, biochemical, NADPH fluorescence (AID 623); settings: Recombinant KvBeta, NADPH fluorescence decrease slope, 10 min; at 10 µM; stronger effect = lower value;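 note: fluorescence intensity change per second fitted from 20 to 320 s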
# [6] = molecular target: Alpha-2C adrenergic receptor (Homo sapiens) (UniProt P18825); experiment: modulators of alpha2C/GIRK thallium flux, primary screen, cell-based, HEK293 alpha2C/GIRK1/2 (AID 624;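 active = fluorescence slope after compound addition differing from the mean of all screened samples at 99.7% confidence, in either direction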;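 note: slope of fluorescence ratio to pre-addition baseline per second over 15 to 24 s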); settings: thallium flux BTC fluorescence, at 10 µM, actives lie on both sides
# [7] = inhibitors of Sendai virus-induced IRF3 signaling, primary screen, TLR/RLR signaling modifier project, cell-based, Sendai virus stimulus, luciferase, 10K MLSCN set (AID 602276;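 active = inhibition at or above 50% at 10 µM; inactive = inhibition below 50%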;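 note: firefly luciferase from ISG56 promoter only with Renilla not read in this screen; 0% = Sendai virus plus DMSO and 100% = medium plus DMSO without virus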); settings: HEK293 RL24 IRF3 luciferase reporter, at 10 µM, stronger effect = higher value
# [8] = inhibitors of poly I:C-induced TLR3 signaling, primary screen, cell-based, poly I:C stimulus, luciferase, 10K MLSCN set (AID 602277;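 active = inhibition of the reporter signal at or above 50%; inactive = inhibition below 50%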); settings: HEK293-TLR3 RL24 IRF3 luciferase reporter, at 10 µM, stronger effect = higher value
# Voltage-gated potassium channel subunit beta-2 (Rattus norvegicus), sequence (P62483 whole entry, looked up): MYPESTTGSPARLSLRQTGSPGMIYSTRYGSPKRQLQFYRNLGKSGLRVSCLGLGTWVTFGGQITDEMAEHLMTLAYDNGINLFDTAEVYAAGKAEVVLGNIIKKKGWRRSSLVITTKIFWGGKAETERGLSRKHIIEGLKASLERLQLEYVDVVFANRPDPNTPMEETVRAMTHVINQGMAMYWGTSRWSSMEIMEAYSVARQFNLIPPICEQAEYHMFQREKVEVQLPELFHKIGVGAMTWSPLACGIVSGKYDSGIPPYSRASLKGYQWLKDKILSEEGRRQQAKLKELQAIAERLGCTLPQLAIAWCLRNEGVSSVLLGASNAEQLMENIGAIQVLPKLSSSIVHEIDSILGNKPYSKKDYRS
# Alpha-2C adrenergic receptor (Homo sapiens), sequence (P18825 whole entry, looked up): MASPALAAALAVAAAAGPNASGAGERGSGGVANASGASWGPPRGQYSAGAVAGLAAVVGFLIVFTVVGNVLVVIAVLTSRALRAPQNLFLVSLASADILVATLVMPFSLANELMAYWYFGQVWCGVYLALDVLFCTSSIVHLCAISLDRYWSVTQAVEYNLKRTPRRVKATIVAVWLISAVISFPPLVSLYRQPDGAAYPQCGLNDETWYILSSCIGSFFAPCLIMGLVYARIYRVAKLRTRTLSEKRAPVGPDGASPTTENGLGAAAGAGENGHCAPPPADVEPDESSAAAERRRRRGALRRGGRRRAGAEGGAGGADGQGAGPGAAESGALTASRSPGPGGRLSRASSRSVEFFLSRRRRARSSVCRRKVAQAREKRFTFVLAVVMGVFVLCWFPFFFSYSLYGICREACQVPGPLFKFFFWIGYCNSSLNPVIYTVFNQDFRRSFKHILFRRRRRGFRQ
SMILES,cell count [1],inhibition [1],inhibition of aggregation [2],nuclei count [2] [%],inhibition [3],nuclei count [3] [%],fluorescence slope [4],NADPH fluorescence slope [5],slope [6],inhibition [7],inhibition [8]
COc1ccc(C2c3c(oc4ccccc4c3=O)C(=O)N2Cc2ccncc2)cc1OC (centres undefined),665,-2.6% (inactive),-6.6% (inactive),108,-9.9% (inactive),115,-0.315 (inactive),-4.9e-05 (inactive),0.00493 (inactive),14.3% (inactive),18.9% (inactive)
Cc1ccc(C)c(S(=O)(=O)NCc2cccnc2)c1,597,-0.6% (inactive),-6.9% (inactive),114,-89.8% (inactive),119,-0.467 (inactive),-5.5e-05 (inactive),0.00658 (inactive),141% (active),100% (active)
O=C(NCCC1=CCCCC1)N[C@@H](Cc1ccccc1)C(=O)O,377,-3.9% (inactive),-1.8% (inactive),108,-24.3% (inactive),115,-0.447 (inactive),-0.000113 (active),0.00549 (inactive),-1.48% (inactive),0.553% (inactive)
COc1ccccc1S(=O)(=O)Cc1ccc(C(=O)N2CCN(c3ccc(C)cc3)C(C)C2)o1 (centres undefined),566,6.1% (inactive),-8.4% (inactive),117,-2.9% (inactive),91.7,-0.527 (inactive),-2.9e-05 (inactive),0.00593 (inactive),16.6% (inactive),22.5% (inactive)
O=S(=O)(Nc1ncccn1)c1ccc(Nc2ncnc3ccccc23)cc1,623,-16.4% (inactive),-7.6% (inactive),89.3,-6% (inactive),105,-0.459 (inactive),-4.3e-05 (inactive),0.00604 (inactive),-24.5% (inactive),12.4% (inactive)
CCN1CCN(C(c2ccc(F)cc2)c2nnnn2Cc2cccs2)CC1 (centres undefined),605,-8.6% (inactive),1.9% (inactive),48.7,-35.5% (inactive),96.1,-0.339 (inactive),1.5e-05 (inactive),0.00582 (inactive),4.23% (inactive),21.4% (inactive)
O=C(CSc1ncnc2nc[nH]c12)c1ccc(Cl)cc1,728,-12.4% (inactive),9.4% (inactive),101,5.4% (inactive),95,-0.5 (inactive),-1.4e-05 (inactive),0.00583 (inactive),-2.82% (inactive),-23.1% (inactive)
Cc1ccc2cc(CCNC(=O)C(C)C)c(=O)[nH]c2c1C,640,1.9% (inactive),8.6% (inactive),57.4,-60.4% (inactive),125,-0.57 (inactive),-2.3e-05 (inactive),0.00565 (inactive),-6.46% (inactive),-5.17% (inactive)
Cn1c(=N)n(CC(=O)O)c2ccccc21,681,-13.8% (inactive),6.2% (inactive),114,-51.5% (inactive),131,-0.595 (inactive),-2.3e-05 (inactive),0.00551 (inactive),9.99% (inactive),11.8% (inactive)
CCOc1ccc(S(=O)(=O)N2CCN(C(=O)c3cccn3C)CC2)cc1,431,2% (inactive),-7.2% (inactive),95.6,-88.3% (inactive),105,-0.502 (inactive),-9e-06 (inactive),0.00499 (inactive),13.9% (inactive),19.3% (inactive)
O=c1[nH]c(/C(=N\O)c2ccccc2)no1,462,2% (inactive),-5% (inactive),109,-11.8% (inactive),111,-0.421 (inactive),-0.000106 (inactive),0.00496 (inactive),7.11% (inactive),24.8% (inactive)
COc1cccc(CN2CCN(C(=O)CC(C)C)CC2)c1,448,2.2% (inactive),-3.8% (inactive),118,-45.8% (inactive),132,-0.241 (inactive),2.2e-06 (inactive),0.00544 (inactive),10.5% (inactive),4.9% (inactive)
CCOC(=O)c1ccccc1NC(=O)N1CCn2c(C)ccc2C1CC (centres undefined),383,2.8% (inactive),-42% (inactive),105,-50.1% (inactive),110,-0.579 (inactive),-3.2e-05 (inactive),0.00545 (inactive),-0.392% (inactive),8.3% (inactive)
O=c1oc2ccccc2c2c1ncn2-c1ccccc1,375,0% (inactive),-20.2% (inactive),113,-9.9% (inactive),114,-0.45 (inactive),7.5e-05 (inactive),0.00569 (inactive),16.7% (inactive),27.6% (inactive)
